Data on 35 compounds can be found in PubChem BioAssay AID687020 (Broad Institute, 2013).

The campaign covered roughly 1,400 compounds. About 100 (7.1%) were called active. How the calls were made is not given here. The list is a sample of the results. Results with a measured potency or affinity are listed apart.

The nature of the assay: viability loss in Vero cells – cell-based, plate reader, cherry-pick samples, cytotoxicity control, dose response (AID 687020).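 Further: compounds incubated with cells for three days before luminescence read.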 Particulars: series mostly up to 19.5 µM.
As to `C[C@H](NC(=O)[C@H]1[C@H](CO)[C@H]2Cn3c(cccc3=O)[C@@H]1N2Cc1cccnc1)c1ccccc1`, the call was inactive.
Take `CC(C)(C(=O)N1CCC1(C)C(=O)Nc1ccccc1Br)c1ccccc1` (stereo not given): the compound was called inactive.
As for `Cc1c(C(=O)NCc2ccc(C#N)cc2)sc(=O)n1Cc1ccccn1`, the entry is “inactive”; as for `COc1ccc2oc(C(=O)OC(C)C(=O)N3CCC(C)CC3)c(C)c2c1` (stereo not given), “inactive”; as for `Cc1ccc2oc(C(=O)N(Cc3ccncc3)CC3CCCO3)c(C)c2c1` (stereo not given), “inactive”.
The value for `Cc1ccc(S(=O)(=O)Nc2ccc(O)c3ncccc23)cc1` was “inactive”.
`COCCNC(=O)C1CCC(CNS(=O)(=O)c2ccc(F)cc2)CC1` (stereo not given): the call was inactive.
As for `CCCC(=O)Nc1ccc2nn(-c3ccc(OC)cc3)nc2c1`, the call was inactive.
For `COc1cc(C(=O)OCCCN2CCOCC2)cc(OC)c1OC`, the call was inactive.
For `CCN(CC)S(=O)(=O)c1cccc(C(=O)NCC2(N3CCOCC3)CCCCC2)c1`, the call was inactive.
As for `CC(C)C[C@@H](CN1C(=O)C(=O)NC[C@@H]1CC(C)C)NC(=O)Cc1ccccc1`, the compound was classed as inactive.
For the compound `CCNC(=O)C[C@H]1CC[C@H]2[C@@H](COC[C@H](O)CN2Cc2ccc(Cl)c(Cl)c2)O1`, the call was inactive.
The value for `Cc1cccc(C)c1NC(=O)C1(C)CSCC(=O)N1Cc1cccc(C(F)(F)F)c1` (stereo not given) was “inactive”; that for `C=Cc1ccc(Cn2c(C)c(C(=O)NCc3cccc(C(F)(F)F)c3)sc2=O)cc1` was “inactive”.
With `CC(=O)Nc1ccc(OCCCN2CCC(C(O)(c3ccccc3)c3ccccc3)CC2)cc1`, the call was inactive.
The value for `O=C(Nc1ccc(F)cc1)C1CCCN(S(=O)(=O)c2ccc3[nH]c(=O)ccc3c2)C1` (stereo not given) was “inactive”; that for `Cc1ccc(NC(=O)C2(c3cccs3)CCOCC2)cc1C` was “inactive”; that for `Cc1ccc(NC(=O)CN2CCC(NC(=O)c3cccc(F)c3)CC2)cc1C` was “inactive”.
The value for `Nc1nc2c(ncn2[C@@H]2O[C@H](CNCc3ccc(F)c(N4CCOCC4)c3)[C@@H](O)[C@H]2O)c(=O)[nH]1` was “inactive”; that for `CC1(c2nnnn2Cc2ccccc2)CCC(=O)N1CCCn1ccnc1` (stereo not given) was “inactive”.
As for `COc1ccc(NC(=O)CN(C)C(=O)CC2CCCC2)cc1`, the compound was classed as inactive.
For `COC(=O)c1c(-c2ccc(OC)cc2)sc2cc3c(cc12)OCO3`, the result was inactive.
As for `CC1CCN(C(=O)COC(=O)CNC(=O)c2ccccc2F)CC1`, the call was inactive.
Regarding `Nc1sc(-c2ccccc2)cc1C(=O)NCCN1CCOCC1`, the outcome was inactive.
On to `COc1ccc(-c2nc(CN3CCC(C(=O)N4CCOCC4)CC3)c(C)o2)c(OC)c1`, for which the compound was called inactive.
For the compound `O=C(NCC1CCCCC1)[C@H]1[C@H](CO)[C@H]2Cn3c(cccc3=O)[C@@H]1N2CCc1ccccc1`, the result was inactive.
In the case of `O=C(c1cccnc1)N1CC2(C1)[C@H](c1ccccc1)[C@@H](CO)N2Cc1ccccc1`, the outcome was inactive.
As for `CN(C)CC#Cc1ccc([C@H]2[C@@H](CO)N(C(=O)C3CCC3)[C@H]2C#N)cc1`, the entry is “inactive”; as for `COC(=O)[C@H]1CN(C(=O)c2ccccc2)C(=O)N1`, “inactive”; as for `COc1cc2cc(CCCOC(=O)CCCC(=O)O)oc(=O)c2cc1OC`, “inactive”.
Regarding `O=C(CCNC(=O)OCC1c2ccccc2-c2ccccc21)NOCc1ccccc1`, the call was inactive.
Consider `Cc1cccc(C)c1OCC(=O)NNC(=O)CCCn1c(=O)oc2ccccc21`, for which the result was inactive.
With `CC(=O)NCCC(=O)Nc1cc(S(=O)(=O)N2CCCCC2)ccc1N1CCN(C)CC1`, the compound was classed as inactive.
Take `C[C@@H]1CCCCO[C@@H](CN(C)C(=O)Cc2ccccc2)[C@H](C)CN([C@H](C)CO)C(=O)c2cc(NS(=O)(=O)c3ccc(Cl)cc3)ccc2O1`: the call was inactive.
With `CN(C)c1ccc2c(c1)[C@H]1C[C@@H](CC(=O)NCc3ccc(Oc4ccccc4)cc3)O[C@H](CO)[C@H]1O2`, the result was inactive.
